# Source: PubChem BioAssay (Sanford-Burnham Center for Chemical Genomics)
# TROY signal inh = TROY signaling inhibition | hit rate 0.98% among 360,000 | Q293 LMP1-TROYcd NF-kB luciferase reporter, 4 h | inhibition, % at 10 µM;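 active = compounds whose plate-normalised and pattern-corrected inhibition of the luciferase reporter signal at the single screening dose is 50% or more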
# CF NFkB inh = inhibitors of cystic fibrosis induced NF-kB. KKLEB NF-kB-GFP reporter, PAF-induced, GFP fluorescence overnight. inhibition, % at 5 µM. hit rate 0.86% among 360,000. AID 588850;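 active = at least 50% inhibition at 5 µM, scaled per plate between neutral and stimulator controls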;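 also: PAF is a Pseudomonas aeruginosa culture filtrate used as stimulus; plate controls were PAF-stimulated DMSO wells for no effect and unstimulated DMSO wells for full effect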
# TWEAK Fn14 block = blocks TWEAK-Fn14 interaction in a reporter cell assay. TWEAK-stimulated Fn14 reporter cells, luciferase luminescence, 8 h. inhibition, % at 10 µM. hit rate 2% among 360,000. AID 1159606; in the data active = inhibition above about 50%
# KKLEB tox = reduces viability of KKLEB cystic fibrosis airway cells. KKLEB CF airway cells viability, ATPlite luminescence, overnight; stronger effect = lower value; cells stimulated with P. aeruginosa culture filtrate. activity change (cytotoxicity), % at 5 µM. hit rate 0.36% among 360,000. AID 602141;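 active = corrected activity change at or below -50% at 5 µM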
# Peg3 prom inh-1 = inhibitors of Peg3 promoter; HeLa PEG-Prom luciferase reporter, luminescence, overnight; inhibition, % at 20 µM; hit rate 1.7% among 360,000; AID 588405;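 active = inhibition of at least 50% at 20 µM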
# HIF-2a inh = inhibitors of HIF-2a | 786-0 RCC cells HIF-2a reporter, luciferase luminescence, overnight | inhibition, % at 18.8 µM | hit rate 0.72% among 360,000;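 active = inhibition of the luminescence signal of 40% or more relative to plate controls, in a single-dose primary screen at 18.75 µM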
# Peg3 prom inh-2 = confirmation of Peg3 promoter inhibitors; HeLa PEG-Prom luciferase reporter, luminescence, overnight; inhibition, % at 20 µM; shares compounds with Peg3 prom inh-1; hit rate 84% among 1,300;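 active = at 20 µM dose, 40% or more inhibition averaged across four replicates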
# Starred values were filed as active, the others as inactive; / = not tested or not shown. The list is not random: actives were taken first. Their share in the collection is about 4%.
SMILES,TROY signal inh,CF NFkB inh,TWEAK Fn14 block,KKLEB tox,Peg3 prom inh-1,HIF-2a inh,Peg3 prom inh-2
C[C@H](NC(=O)c1ncn2c1C(=O)NC[C@@H]2C)c1ccccc1,8,6,-4,-11,2,0,/
CC(=O)c1ccc(N2CCN(C(=O)c3cc(-c4cccnc4)nc4ccc(Br)cc34)CC2)cc1,-5,-8,5,-4,16,-22,/
CCOC(=O)c1nn(-c2ccc3c(c2)CCN3C(C)=O)cc1O,20,-3,65*,-2,-8,-26,/
O=C1NC(=S)S/C1=C/c1ccc(N2CCOCC2)o1,3,13,6,-4,-48,-69,/
CCNC(=O)c1c(NC(=O)c2cc(-c3cc(C)ccc3O)n[nH]2)sc2c1CCCC2,16,19,-6,-33,60*,-10,17
COc1ccc(/C=N/NC(=O)CNS(=O)(=O)c2ccccc2)cc1,2,11,-17,7,11,3,/
Cc1cccc(Oc2nc3ccccn3c(=O)c2/C=C(\C#N)C(=O)NC2CCS(=O)(=O)C2)c1C (stereo not drawn),5,-12,-2,5,23,19,/
COCCNC(C(=O)Nc1ccc(C)cc1[N+](=O)[O-])c1ccccc1 (stereo not drawn),-3,22,-52,-1,-127,-116,/
O=C1NC(=O)C(c2ccccc2)(c2ccccc2)N1S(=O)(=O)c1ccccc1,0,4,10,6,-9,16,/
COc1cc2ccccc2cc1C(=O)N(CCN(C)C)c1nc2c(OC)ccc(OC)c2s1,-31,42,-34,-11,66*,-13,67*
Cc1ccc(NC(=O)C2Cc3ccccc3C(=O)O2)cc1 (stereo not drawn),-30,-21,-34,12,-190,-187,/
Cn1nc([N+](=O)[O-])c(C(C#N)c2nc3ccccc3n2C)c(Cl)c1=O (stereo not drawn),10,-69,-2,-2,13,18,/
O=C(N/N=C/c1c[nH]c2ccccc12)c1sc2ccccc2c1Cl,-30,-12,-25,19,-230,-264,/
COC(=O)[C@H](C)NC(=O)Nc1ccc(S(N)(=O)=O)cc1,12,2,1,2,-8,13,/
Cc1ccc(-n2cc(CNCCCn3ccnc3C)c(-c3ccc(F)cc3)n2)cc1,-33,24,1,-19,112*,-5,98*
CC1CCCN(Cc2c(O)ccc3c2O/C(=C\c2ccco2)C3=O)C1 (stereo not drawn),6,-18,11,11,-2,10,/
NC1=NC[C@H](Cc2ccccc2)N1CCc1cc(C(F)(F)F)cc(C(F)(F)F)c1,-4,-34,-10,4,85*,4,53*
Cc1cc(-n2c(SCC(=O)Nc3ccc(Br)cc3)nc3n[nH]c(C)c3c2=N)ccc1Cl,-6,32,-40,-20,85*,2,40
Cc1sc2nc(SCc3ccc(C(=O)O)cc3)n(Cc3ccco3)c(=O)c2c1C,60*,22,38,-18,15,13,/
Cc1cc(-n2c(SCC(=O)Nc3ccc(F)c(F)c3)nc3n[nH]c(C)c3c2=N)ccc1Cl,9,7,-2,-7,84*,7,59*
COc1cccc(/C=N/NC(=O)c2c(C)nc3ccc(Cl)cn23)c1O,-3,-14,-32,0,56*,2,71*
Cc1nc2oc3c(=O)[nH]cnc3c2c2c1COC(C)(C)C2,-11,3,-2,2,4,13,/
CCOC(=O)c1c(C)[nH]c(C(=O)OCC(=O)Nc2sccc2C(N)=O)c1C,64*,-16,84*,-30,70*,-27,73*
O=c1[nH]n(-c2ccc(F)cc2)c2ncccc12,-7,-15,-21,2,-26,-11,/
COc1ccc(CNC(=O)Nc2nc(C(N)Cc3ccc(F)cc3)cs2)cc1 (stereo not drawn),8,7,12,-25,96*,9,98*
SMILES,TROY signal inh,CF NFkB inh,TWEAK Fn14 block,KKLEB tox,Peg3 prom inh-1,HIF-2a inh,Peg3 prom inh-2
Cc1ccc(S(=O)(=O)NNC(=S)Nc2cccc(C)c2C)cc1,-17,-1,9,-4,-15,6,/
CCCCCCCn1c(=N)n(CC(O)c2ccco2)c2ccccc21 (stereo not drawn),17,5,41,-2,80*,0,91*
C/C(=N\NC(=O)c1cccnc1)c1nnn(-c2nonc2N)c1C,-21,9,4,-8,-1,3,/
O=C(Nc1ccc2oc(-c3ccncc3)nc2c1)c1ccc([N+](=O)[O-])o1,0,48,19,-20,102*,6,98*
Cc1cc(C)nc(SCc2ccc([N+](=O)[O-])cc2)n1,5,-5,-14,12,-10,-1,/
CN(C)Cc1csc(NC(=O)Nc2ccccc2Oc2ccccc2)n1,18,49,7,-8,93*,-14,20
CCOC(=O)c1c(C)n(C)c2ccc(OC)c(NC(=O)CN3CCSCC3)c12,9,-5,8,7,77*,-7,/
Cc1cc2c(c(=O)n1Cc1cccnc1)C(c1cccs1)C(C#N)=C(N)O2 (stereo not drawn),16,1,-24,1,6,26,/
O=C(Cc1ccc([N+](=O)[O-])cc1)c1ccc(O)cc1O,-12,-1,5,-18,-46,-35,/
CCC(=O)NC(c1ccc(C)cc1)c1ccc2cccnc2c1O (stereo not drawn),22,2,21,-2,60*,16,68*
CN(C)c1ccc(/C=C2\SC(=O)N(CCc3nnc(N)s3)C2=O)cc1,77*,-20,94*,-45,72*,58*,54*
Cc1ccc(C2CC(C(F)(F)F)n3nc(C(=O)NCc4c(C)nn(C)c4C)c(Cl)c3N2)cc1 (stereo not drawn),58*,-20,34,23,23,2,/
N#C/C(=C\c1ccc(OCc2ccc(C(=O)O)cc2)cc1)C(=O)N1CCOCC1,-63,-10,-6,-6,71*,-20,76*
COc1ccc(CCN2C(=O)C=CC2=O)cc1OC,-6,6,16,-4,96*,55*,98*
CN(CCOc1ccc(Cl)cc1)C(=O)c1cc(-c2ccco2)nc2ccccc12,8,-10,28,-9,64*,2,79*
CN(C)CCCNC(=O)c1cc(C(=O)c2ccccc2F)c[nH]1,8,19,20,0,4,12,/
CC(=O)Nc1sc(C)c(C)c1C(=O)OCC(=O)Nc1cccc(C)c1,-15,43,-20,-27,90*,-6,39
NC(=O)/C(=C\c1ccc([N+](=O)[O-])o1)c1ccco1,-10,5,13,-3,1,-18,/
CCCCNC(=O)C(C)N(CCN(C)C)C(=O)CCCN1C(=O)NC(c2ccc([N+](=O)[O-])cc2)C(C(=O)OCc2ccccc2)=C1C (stereo not drawn),5,33,-47,-19,57*,-28,31
C=C1CC(Cn2cc(Br)c(=O)[nH]c2=O)(c2ccc(-c3ccccc3)cc2)OC1=O (stereo not drawn),49,87*,83*,-49,100*,94*,98*
